The results in this text go back to PubChem BioAssay (NCATS).

Inconclusive results are not listed. The source made the active and inactive calls. Calls come from the whole dose curve; as a rule, active = well fitted curve in the direction sought with a large enough effect; inconclusive = small, poorly fitted or top-dose-only effect, or another doubt; inactive = no such curve, though single readings can be large; an effect the other way counts as inactive or inconclusive.

Test [1] in a line: qHTS of pediatric cancer cell lines to identify multiple opportunities for drug repurposing: Primary screen for BT-12 cells (AID 1347101). Note: nearly all actives have a fitted effect of over 25% in size. Note: potency is the fitted concentration of half-maximal effect. Put shortly:
(§1)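 Cells (500-1,000/well) rested 5 h, then received compounds for 48 h; metabolically active cells were measured by CellTiter-Glo luminescence. Final concentrations spanned up to 46 µM (MIPE, 11-point) or 0.59 nM-46 µM (NPC, 8-point) in primary screens, 11-point in follow-ups.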
Background: qHTS replaces the single test concentration by a dilution series.

Test [2] in a line: qHTS of pediatric cancer cell lines to identify multiple opportunities for drug repurposing: Primary screen for Rh18 cells (AID 1347102). Note: nearly all actives have a fitted effect of over 65% in size. Summed up: as §1
A short description of test [3]: qHTS of pediatric cancer cell lines to identify multiple opportunities for drug repurposing: Primary screen for OHS-50 cells (AID 1347103). Note: nearly all actives have a fitted effect of over 40% in size. Note: potency is the fitted concentration of half-maximal effect. Put shortly:
as §1

Test [4] in a line: qHTS of pediatric cancer cell lines to identify multiple opportunities for drug repurposing: Primary screen for MG 63 (6-TG R) cells (AID 1347105). Note: nearly all actives have a fitted effect of over 50% in size. Put shortly: (§2)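 Quantitative HTS format: each compound titrated (MIPE 11 points from 0.78 nM, NPC 8 points from 0.59 nM) onto cells plated 5 hours earlier. After 48 h at 37 degrees C, CellTiter-Glo luminescence was recorded.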
A short description of test [5]: qHTS of pediatric cancer cell lines to identify multiple opportunities for drug repurposing: Primary screen for control Hh wild type fibroblast cells (AID 1347106).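 Note: series mostly up to about 46 µM; a drop in luminescence marks cytotoxicity and a rise apparent proliferation; nearly all actives have a fitted effect of over 55% in size.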 Put shortly: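 Viability after 48 h compound treatment at 37C, 500-1,000 cells/well, read as ATP luminescence with CellTiter-Glo. Primary screens used 11-point (MIPE, 0.78 nM-46 µM) or 8-point (NPC, 0.59 nM-46 µM) final concentrations; follow-up screens used 11-point dilutions.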

A short description of test [6]: qHTS of pediatric cancer cell lines to identify multiple opportunities for drug repurposing: Primary screen for Rh30 cells (AID 1347107). Note: series mostly up to about 46 µM; nearly all actives have a fitted effect of over 75% in size. Put shortly:
as §1

A short description of test [7]: qHTS of pediatric cancer cell lines to identify multiple opportunities for drug repurposing: Primary screen for Rh41 cells (AID 1347108).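 Note: series mostly up to about 46 µM; luminescence drop marks cytotoxic hits; nearly all actives have a fitted effect of over 70% in size.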 Put shortly:
as §2

Test [8] can be described thus: qHTS of pediatric cancer cell lines to identify multiple opportunities for drug repurposing: Confirmatory screen for A673 cells (AID 1347110).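 Note: cells exposed to compound for 48 h before the viability read; nearly all actives have a fitted effect of over 65% in size.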 Put shortly:
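Cells plated at 500-1,000/well were treated five hours later with multi-point dilutions up to 46 µM final. After two days, CellTiter-Glo was added and luminescence read.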

A short description of test [9]: qHTS of pediatric cancer cell lines to identify multiple opportunities for drug repurposing: Primary screen for RD cells (AID 1347104). Note: nearly all actives have a fitted effect of over 55% in size. Put shortly: as §2

Turning to `CN(N=O)C(=O)N[C@@H]1[C@@H](O)[C@H](O)[C@@H](CO)O[C@@H]1O`, the Potency entry in [1], in [2], in test [3], in test [4] and in [7] was “inactive” throughout. Moreover, the molecule was classed as inactive in test [5] and in [6].
`CC(COc1ccccc1)NC(C)C(O)c1ccc(O)cc1` (stereo not drawn): the Potency entry in [1], in test [2], in test [3], in test [4] and in test [7] was “inactive” throughout. The result in [5] and in test [6] was inactive.
Turning to `O=C(O)c1ccccn1`, the Potency result in test [1], in test [2], in [3], in test [4] and in test [7] was “inactive” throughout. The molecule was classed as inactive in [5] and in test [6].
As for `NS(=O)(=O)c1cc2c(cc1C(F)(F)F)NC(Cc1ccccc1)NS2(=O)=O` (stereo not drawn), the Potency result in [1], in test [2], in test [3], in test [4] and in test [7] was “inactive” each time. In test [5], the result was inactive.
Turning to `O=C(O)CN1C(=O)c2cccc3cccc(c23)C1=O`, the Potency in test [1] and in test [3] was 1 nM (active) throughout. Also, the Potency entry in test [2], in [4], in test [7] and in test [8] was “inactive” in each case. Besides, the molecule was called inactive in test [5].
With `O=C1NS(=O)(=O)c2ccccc21`, the Potency result in test [1], in test [2], in [3], in test [4] and in [7] was “inactive” in each case. Moreover, the molecule was called inactive in [5] and in test [6].
Regarding `Nc1ccc(S(=O)(=O)Nc2ccccc2)cc1`, the Potency entry in [1], in test [2], in test [3], in test [4] and in test [7] was “inactive” each time. Besides, the outcome in test [5] and in [6] was inactive.
`CN1[C@@H]2CC[C@H]1CC(OC(=O)C(O)c1ccccc1)C2` (stereo partly drawn): the Potency entry in test [1], in [2], in test [3], in test [4] and in test [7] was “inactive” in each case. Further, the molecule was called inactive in test [5].
Take `NCC(=O)CCC(=O)O`: the Potency result in test [1], in test [2], in test [3], in test [4] and in test [7] was “inactive” each time. Further, the result in [5] was inactive.
Regarding `CCCn1cnc2c1c(=O)n(CCCCC(C)=O)c(=O)n2C`, the Potency entry in test [1], in test [2], in test [3], in test [4] and in [7] was “inactive” throughout. In addition, the molecule was called inactive in [5] and in test [6].
For `c1ccc(CN(CC2=NCCN2)c2ccccc2)cc1`, the Potency entry in test [1], in test [2], in [3], in test [4] and in test [7] was “inactive” throughout. Also, the call in test [5] and in [6] was inactive.
Turning to `O=C(O)c1ccccc1-c1ccc(C(F)(F)F)cc1`, the Potency result in test [1], in test [2], in test [3], in test [4] and in test [7] was “inactive” in each case. Besides, the molecule was called inactive in test [5] and in [6].
For `COc1cc2[nH]c(=O)[nH]c(=O)c2cc1OC`, the Potency entry in [1], in test [2], in [3], in test [4] and in [7] was “inactive” in each case. In addition, the molecule was called inactive in test [5].
Consider `C[C@@H]1CCN(C(=O)[C@H](CCCN=C(N)N)NS(=O)(=O)c2cccc3c2NC[C@H](C)C3)[C@@H](C(=O)O)C1`, for which the Potency entry in test [1], in test [2], in [3], in [4] and in test [7] was “inactive” throughout. Besides, the molecule was called inactive in [5] and in test [6].
In the case of `CCCCCCCCCCCCCCCC(=O)NCCO`, the Potency entry in test [1], in test [2], in test [3], in [4] and in [7] was “inactive” each time. Further, the result in test [5] and in test [6] was inactive.
`CCC(=O)Nc1ccc(O)cc1`: the Potency result in [1], in [2], in test [3], in [4] and in test [7] was “inactive” throughout. Also, the result in test [5] and in test [6] was inactive.
With `Nc1ccc(S(=O)(=O)NC(=O)c2ccccc2)cc1`, the Potency entry in [1], in test [2], in [3], in [4] and in test [7] was “inactive” in each case. Further, the molecule was classed as inactive in [5] and in test [6].
As for `[Cl][In]([Cl])[Cl]`, the Potency entry in test [1], in [2], in test [4] and in [7] was “inactive” each time. In addition, the Potency in test [3] was 25200 nM (active). The outcome in [5] and in [6] was inactive.
For `CCN(CC)CCNC(C(=O)OCCC(C)C)c1ccccc1` (stereo not drawn), the Potency entry in test [1], in test [2], in [3], in test [4] and in test [7] was “inactive” in each case. For the same molecule, the outcome in test [5] and in test [6] was inactive.
As to `CC(C)(C)C(=O)C(Oc1ccc(Cl)cc1)n1ccnc1` (stereo not drawn), the Potency result in test [1], in test [3], in test [9], in [4] and in test [7] was “inactive” in each case. Moreover, the call in test [5] and in test [6] was inactive.
`CC1(C)[C@@H]2CC[C@@]1(C)C(=O)C2`: the Potency entry in test [1], in test [3], in [9], in test [4] and in test [7] was “inactive” in each case. Moreover, the molecule was classed as inactive in test [5] and in test [6].
